TEAD-YAP inh = TEAD-YAP interaction inhibition; HEK-TIYL cells, TEAD-Gal4/YAP UAS-luciferase luminescence; inhibition, % at 9.12 µM; 640,000 tested, 1.4% active; AID 1259422; in the data active = inhibition above about 32%;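 note: 0% = median of test compound wells and 100% = reference inhibitor wells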
MITF primary = human MITF inhibition, primary screen | O75030 | AID 1259374 | inhibition, % at 2.6 µM | 650,000 tested, 0.91% active | AlphaScreen MITF homodimerization, bead proximity signal; in the data active = inhibition above about 50%;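 note: 0% = vehicle wells with protein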
FBW7 act = human FBW7 E3 ligase activation, primary screen | Q969H0 | AlphaScreen FBW7–phospho-cyclin E peptide binding, activator screen | normalized activity (activation), % at 26.1 µM | 650,000 tested, 0.13% active; in the data active = normalized activity above about 1.9%;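 note: purified mutant Fbw7 with reduced substrate affinity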
GPR151 activ = activates the human receptor GPR151. activation, % at 11.2 µM. 650,000 tested, 1% active. Q8TDV0. PathHunter beta-arrestin GPR151 cells, luminescence; in the data active = activation above about 4.9%;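 note: 0% = median of compound wells and 100% = cells with positive control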
GPR151 confirm = confirmation of human GPR151 activators. shares compounds with GPR151 activ. GPR151 PathHunter beta-arrestin cells, luminescence, 90 min; % of EA-reagent control over plate median. activation, % at 11.2 µM. 6,700 tested, under 10 active. AID 1508609;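 active = mean percent activation across replicates above the confirmation screen cutoff of 4.91%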
GPR119 counter = activates human GPR119 in a GPR151 counter-screen. shares compounds with GPR151 activ. GPR119 PathHunter beta-arrestin cells, luminescence, 90 min; 0 = compound-well median, 100 = enzyme-acceptor control. activation, % at 11.2 µM. 6,700 tested, 0.3% active;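 active = mean percent activation in the counterscreen above 29.09%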;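 note: counterscreen on off-target GPR119 to flag nonselective hits from the GPR151 activator screen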
Active calls of the source: *; · = not tested or not shown; ! = repeats disagree. A selection: hits, their analogues and other compounds. The true share with any hit is near 3.5%.

SMILES	TEAD-YAP inh	MITF primary	FBW7 act	GPR151 activ	GPR151 confirm	GPR119 counter
O=c1c(-c2ccccc2)coc2c(CN3CCCCC3)c(O)ccc12	8	3	0	5.1*	-1	-8
COc1ccc(CC2C(=O)N(C)C(=O)N(C)C2=O)cc1	3	1	0	0	·	·
CCOC(=O)c1c(CN2CCCC2)n(Cc2ccccc2)c2cc(Br)c(O)cc12	-17	-6	0	1	·	·
O=C1NC(=S)NC(=O)C1=Cc1ccc(I)o1	3	63*	-2	5.7*	-1	-9
COc1cccc(/C=C/c2nc3ccccc3c(=O)n2-c2ccc(OC)c(Cl)c2)c1	-5	-3	0	0	·	·
COc1cc(N2CCOCC2)ccc1C=C1C(=O)NC(=O)NC1=O	4	5	-1	8.0*	0	-4
COc1cccc(CN2CCN(C)C(CCO)C2)c1 (stereo unspecified)	-3	-11	0	0	·	·
COc1ccc(C=C2C(=O)NC(=S)NC2=O)c2ccccc12	8	12	-1	0	·	·
CCc1ccc(CNCCc2c[nH]c3ccccc23)cc1	3	19	0	0	·	·
COc1cccc(CCNCc2cc(OC)c(OC)cc2[N+](=O)[O-])c1	6	25	0	8.4*	0	-6
O=C(c1ccc(N2CCC(N3CC=C(c4ccccc4)CC3)CC2)cc1)N1CCCC(O)C1 (stereo unspecified)	-3	-8	0	0	·	·
COc1cc(C=C2C(=O)NC(=S)NC2=O)ccc1OC(=O)c1ccc(C)cc1	1	13	0	6.6*	-1	2
COc1cc(C=C(C#N)C#N)cc(O)c1O	1	8	0	-1	·	·
N#Cc1ccc(NC(=O)CSc2n[nH]c(-c3cccs3)n2)cc1Cl	-3	-2	0	11*	0	13
CC(C(=O)N1CCC2(CC1)OCCO2)C1Sc2ccccc2NC1=O (stereo unspecified)	-6	-8	0	9.2*	0	-8
NC1=Nc2ccccc2Sc2ccccc21	-27	-1	0	5.3*	0	9
Cc1noc(C)c1CC(=O)N1CCCC(N2CCOCC2)C1 (stereo unspecified)	2	-1	0	1	·	·

Screens deposited in PubChem by The Scripps Research Institute Molecular Screening Center.
